From the antibiotic and cytotoxicity screens of Wong et al. (2023)
The whole screen tested about 39,000 compounds, of which about 3,300 (8.5%) were called active. The entries come from a sample that favours actives as a whole.

test system: HepG2; test: cytotoxicity call (relative viability < 0.9); conditions: 10 µM

| Compound | cytotoxicity call |
| --- | --- |
| COc1cccc(NC(=O)N(C)C[C@@H]2Oc3cc(C#CC4(O)CCCC4)ccc3S(=O)(=O)N([C@@H](C)CO)C[C@@H]2C)c1 | inactive |
| Cc1ccc(S(=O)(=O)Nc2ccc3c(c2)C(=O)N([C@@H](C)CO)C[C@@H](C)[C@@H](CN(C)C(=O)NC2CCCCC2)OCCCC[C@@H](C)O3)cc1 | inactive |
| COc1cc(C(C)=O)ccc1O | inactive |
| CN1CCN(C(=O)C[C@@H]2CC[C@H]3[C@H](COc4ccc(NC(=O)c5ccc(F)c(F)c5)cc4C(=O)N3C)O2)CC1 | inactive |
| C[C@@H]1CN([C@@H](C)CO)C(=O)c2ccccc2-c2ccccc2CO[C@@H]1CN(C)C(=O)Nc1cccc(Cl)c1Cl | inactive |
| C[C@@H]1CN([C@@H](C)CO)C(=O)c2cc(NC(=O)Nc3cccc4ccccc34)ccc2O[C@H]1CN(C)C(=O)NC1CCCCC1 | inactive |
| C=CCNC(=O)[C@@H]1[C@H]2C(=O)O[C@H](c3ccccc3)[C@H](c3ccccc3)N2[C@H](c2ccccc2OCCO)[C@@]12C(=O)Nc1ccc(C#CC3=CCCCC3)cc12 | inactive |
| CO[C@H]1CN(C)C(=O)c2cc(NC(=O)NC(C)C)ccc2OC[C@H](C)N(Cc2ccc(-c3ccccn3)cc2)C[C@@H]1C | active |
| CN1CCc2cccc3c2C1Cc1ccc(O)c(O)c1-3.Cl (stereo not drawn) | active |
| C[C@H]1CN([C@@H](C)CO)C(=O)Cc2cc(NC(=O)c3ccncc3)ccc2O[C@@H]1CN(C)Cc1ccc(Oc2ccccc2)cc1 | inactive |
| NS(=O)(=O)c1ccc(Cl)cc1[N+](=O)[O-] | inactive |
| C[C@@H]1CN([C@@H](C)CO)C(=O)Cc2cc(NS(=O)(=O)c3ccc(Cl)cc3)ccc2O[C@@H]1CN(C)Cc1ccc(Cl)c(Cl)c1 | active |
| CC(=O)N[C@@H]1[C@@H](Oc2ccc(C(C)=O)cc2)O[C@H](CO)[C@H](O)[C@@H]1O | inactive |
| C[C@@H]1CCCCO[C@H](CN(C)S(=O)(=O)c2cn(C)cn2)[C@@H](C)CN([C@@H](C)CO)C(=O)c2cc(N(C)C)ccc2O1 | inactive |
| COC(=O)CCCCCCC(=O)N/N=C/[C@H](O)[C@@H](O)[C@@H](O)[C@H](O)C(=O)O | inactive |
| O=C(C[C@@H]1C=C[C@@H](NC(=O)C2CC2)[C@H](CO)O1)NCCCN1CCOCC1 | inactive |
| COc1ccc(S(=O)(=O)N(C)C[C@H]2Oc3ccc(NC(=O)Cc4ccccc4)cc3C(=O)N([C@H](C)CO)C[C@@H]2C)cc1 | inactive |
| C[C@H]1CN([C@@H](C)CO)C(=O)Cc2cc(NS(=O)(=O)c3ccccc3)ccc2O[C@H]1CN(C)Cc1ccc(-c2ccccc2)cc1 | active |
| C[C@H](CO)N1C[C@H](C)[C@@H](CN(C)S(=O)(=O)c2cn(C)cn2)Oc2ccc(NS(C)(=O)=O)cc2CC1=O | inactive |
| O=C(C[C@H]1CC[C@@H]2[C@H](COC[C@@H](O)CN2S(=O)(=O)c2ccccc2)O1)N[C@@H]1CCN(Cc2ccccc2)C1 | inactive |
| CS(=O)(=O)N1CC[C@]2(COCc3cnc(N4CCOCC4)nc32)C1 | inactive |
| C[C@H](CO)N1C[C@H](C)[C@@H](CN(C)Cc2ccncc2)Oc2c(NC(=O)c3ccncc3)cccc2C1=O | inactive |
| C[C@@H]1CCCCO[C@H](CN(C)Cc2ccc(C(=O)Nc3ccccc3N)cc2)[C@@H](C)CN([C@H](C)CO)C(=O)c2cc(N(C)C)ccc2O1 | inactive |

| Compound | cytotoxicity call |
| --- | --- |
| COCc1cn(CC[C@H]2CC[C@@H](NC(=O)CCN3CCCCC3)[C@H](CO)O2)nn1 | inactive |
| CC(=O)O[C@@]1(C)C[C@@H](O)[C@@H]2C=CO[C@@H](O[C@@H]3O[C@H](CO)[C@@H](O)[C@H](O)[C@H]3O)[C@@H]21 | inactive |
| C[C@@H]1CCCCO[C@@H](CN(C)C(=O)NC2CCCCC2)[C@@H](C)CN([C@H](C)CO)C(=O)c2cc(NS(=O)(=O)c3ccc(F)cc3)ccc2O1 | inactive |
| NC1CCN(C(=O)NC2CCCCC2)CC1 | inactive |
| COc1ccc(NC(=O)Nc2ccc3c(c2)CC(=O)N([C@@H](C)CO)C[C@@H](C)[C@H](CN(C)Cc2ccc(Cl)c(Cl)c2)O3)cc1 | inactive |
| CC(C)C[C@H](NC(=O)[C@@H](COC(C)(C)C)NC(=O)[C@H](Cc1ccc(O)cc1)NC(=O)[C@H](CO)NC(=O)[C@H](Cc1c[nH]c2ccccc12)NC(=O)[C@H](Cc1cnc[nH]1)NC(=O)[C@@H]1CCC(=O)N1)C(=O)N[C@@H](CCCNC(=N)N)C(=O)N1CCC[C@H]1C(=O)NNC(N)=O | inactive |
| CC(=O)OC1CCC2(C)C(CCC3(C)C2CCC24OC(=O)C5(CCC(C)C(C)C52)CCC34C)C1(C)C (stereo not drawn) | inactive |
| C[C@@H]1CN([C@H](C)CO)C(=O)Cc2cc(NS(=O)(=O)c3cn(C)cn3)ccc2O[C@@H]1CN(C)CC1CC1 | inactive |
| COc1ccc(NC(=O)Nc2ccc3c(c2)C(=O)N([C@H](C)CO)C[C@H](C)[C@@H](CN(C)S(=O)(=O)c2ccc(F)cc2)OCCCC[C@@H](C)O3)cc1 | inactive |
| COc1ccc(S(=O)(=O)Nc2ccc3c(c2)C(=O)N([C@H](C)CO)C[C@H](C)[C@@H](CN(C)C(=O)Nc2cccc4ccccc24)OCCCC[C@@H](C)O3)cc1 | inactive |
| C[C@@]1(NC(=O)Cc2ccc(S(=O)(=O)N3CCOCC3)s2)CCS(=O)(=O)C1 | inactive |
| C[C@@H]1CCCCO[C@H](CN(C)Cc2ccc3c(c2)OCO3)[C@@H](C)CN([C@H](C)CO)C(=O)c2cc(NC(=O)Cc3ccccc3)ccc2O1 | inactive |
| CNC(=O)C[C@H]1CC[C@@H]2[C@H](COC[C@H](O)CN2C(=O)Nc2ccc3c(c2)OCO3)O1 | inactive |
| NS(=O)(=O)C#Cc1ccccc1 | active |
| C[C@@H]1CCCCO[C@@H](CN(C)C(=O)Nc2cccc3ccccc23)[C@@H](C)CN([C@H](C)CO)C(=O)c2cc(NC(=O)c3ccncc3)ccc2O1 | inactive |
| C[C@H](CO)N1C[C@H](C)[C@H](CN(C)Cc2ccc(-c3ccccc3)cc2)Oc2ccc(NC(=O)CCC(F)(F)F)cc2C1=O | active |
| C[C@@H]1CN([C@@H](C)CO)C(=O)Cc2cc(NC(=O)NC3CCCCC3)ccc2O[C@@H]1CN(C)Cc1ccc(Oc2ccccc2)cc1 | active |
| COc1ccc(S(=O)(=O)Nc2ccc3c(c2)C(=O)N([C@H](C)CO)C[C@@H](C)[C@@H](CN(C)Cc2ccc(-c4ccccc4)cc2)O3)cc1 | active |
| N#CCCn1nc2c(c1N)CCC2 | inactive |
| C[C@@H]1CN([C@@H](C)CO)C(=O)c2cccc(NC(=O)Nc3ccc4c(c3)OCO4)c2O[C@@H]1CN(C)Cc1ccc(-c2ccccc2)cc1 | active |
| COc1ccc(CN(C)C[C@@H]2Oc3ccc(NS(=O)(=O)c4c(C)noc4C)cc3CC(=O)N([C@H](C)CO)C[C@@H]2C)cc1 | inactive |
| Cc1noc(C)c1NC(=O)Nc1cccc2c1O[C@H](CN(C)S(C)(=O)=O)[C@H](C)CN([C@@H](C)CO)C2=O | inactive |
| C[C@@H]1CN([C@@H](C)CO)C(=O)c2cccc(NC(=O)CCCCCC(=O)Nc3ccccc3N)c2O[C@@H]1CN(C)C(=O)Nc1ccc(C(F)(F)F)cc1 | inactive |

| Compound | cytotoxicity call |
| --- | --- |
| O=C(Cc1ccccn1)NCC[C@@H]1CC[C@@H](NC(=O)CN2CCOCC2)[C@@H](CO)O1 | inactive |
| C[C@H]1CN([C@@H](C)CO)C(=O)c2cccc(NC(=O)C3CC3)c2O[C@H]1CN(C)Cc1ccc2c(c1)OCO2 | inactive |
| C[C@H](CO)N1C[C@H](C)[C@H](CN(C)S(=O)(=O)c2ccc(F)cc2)Oc2c(NC(=O)c3cnccn3)cccc2C1=O | inactive |
| OC[C@H]1O[C@@H](O)[C@H](O)[C@@H](O)[C@H]1O | inactive |
| COC(=O)[C@H](Cc1ccc(-n2cc(-c3ccc(C(=O)NO)cc3)nn2)cc1)N1CC2=C[C@H]([C@@H](O)Cc3ccccc3)n3c(=O)n(C)c(=O)n3[C@@H]2[C@@H](C2CC2)O1 | inactive |
| COc1ccc(NC(=O)Nc2ccc3c(c2)C(=O)N([C@@H](C)CO)C[C@H](C)[C@H](CN(C)CC2CCCCC2)OCCCC[C@H](C)O3)cc1 | active |
| C[C@H](CO)N1C[C@H](C)[C@@H](CN(C)C(=O)Nc2cccc3ccccc23)Oc2c(NC(=O)Nc3ccc(C(F)(F)F)cc3)cccc2C1=O | inactive |
| Cc1ccc(NC(=O)c2cc(=O)[nH]c(=O)[nH]2)cc1 | inactive |
| C[C@@H]1CN([C@@H](C)CO)C(=O)c2cccc(NS(=O)(=O)c3ccc(F)cc3)c2O[C@@H]1CN(C)Cc1ccc(-c2ccccc2)cc1 | active |
| C[C@@H]1CN([C@@H](C)CO)C(=O)c2cc(NC(=O)Nc3ccc4c(c3)OCO4)ccc2O[C@@H]1CN(C)Cc1ccc(C(F)(F)F)cc1 | inactive |
| C[C@@H]1CN([C@H](C)CO)C(=O)c2cc(NC(=O)Nc3ccc(C(F)(F)F)cc3)ccc2O[C@@H](C)CCCCO[C@@H]1CN(C)Cc1ccc(C(F)(F)F)cc1 | inactive |
| Cl.Nc1c2c(nc3ccccc13)CCCC2 | active |
| C[C@@H]1CN([C@H](C)CO)C(=O)c2cc(NC(=O)Nc3ccccc3)ccc2O[C@H]1CN(C)Cc1ccc(C(F)(F)F)cc1 | active |
| O=C1NCCC[C@@H]1C(=O)N1CCCCC1 | inactive |
| C[C@H]1CN([C@@H](C)CO)C(=O)c2cc(NC(=O)c3ccncc3)ccc2O[C@H]1CN(C)Cc1ccc(-c2ccccc2)cc1 | inactive |
| CC(=O)Nc1ncc(CN2CCOCC2)s1 | inactive |
| COc1cccc(C#Cc2cnc3c(c2)C(=O)N([C@H](C)CO)C[C@@H](C)[C@@H](CN(C)C(=O)C2CCOCC2)O3)c1 | inactive |
| C[C@@H]1CCCCO[C@H](CN(C)C(=O)Nc2ccc(F)cc2)[C@H](C)CN([C@@H](C)CO)C(=O)c2cc(NS(=O)(=O)c3ccc(Cl)cc3)ccc2O1 | inactive |
| Cc1ccc(S(=O)(=O)Nc2ccc3c(c2)C(=O)N([C@H](C)CO)C[C@@H](C)[C@H](CN(C)S(=O)(=O)c2ccc(Cl)cc2)OCCCC[C@@H](C)O3)cc1 | active |
| O=C(O)c1csc2c1CCCCC2 | inactive |
| C[C@@H]1CN([C@H](C)CO)C(=O)CCCn2cc(nn2)CO[C@H]1CN(C)C(=O)Nc1cccc(C(F)(F)F)c1 | inactive |
| CC(C)c1c(O)ccc2c1CCC1C(C)(C=O)CCCC21C (stereo not drawn) | inactive |
